# Hit rate of the full screen: of about 290,000 compounds, about 1,500 (0.52%) were called active. No stated cut-off is given here; in the data, active means inhibition above about 50%; inactive means the rest. Many of the other results were omitted from the sample, so actives are more common in it than they were.
# Molecular target: Dual specificity protein phosphatase 3 (Homo sapiens) (UniProt P51452)
# Experiment: VHR1 phosphatase inhibitors, primary screen, biochemical, absorbance, uHTS (AID 1654)
# [1] = recombinant VHR phosphatase, pNPP absorbance, at 13.3 µM, stronger effect = higher value
# Sequence of Dual specificity protein phosphatase 3 (Homo sapiens) (P51452 whole entry, looked up): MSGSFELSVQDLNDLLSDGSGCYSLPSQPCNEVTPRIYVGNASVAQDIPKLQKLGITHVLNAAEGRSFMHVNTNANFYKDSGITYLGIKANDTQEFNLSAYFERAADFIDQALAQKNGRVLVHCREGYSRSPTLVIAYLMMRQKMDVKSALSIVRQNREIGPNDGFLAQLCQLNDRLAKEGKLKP
structure (smiles),measurement,setting,value
Cc1c(Cl)cccc1NC(=S)NCC(O)c1ccccc1 (stereo unspecified),inhibition,[1],2.3% (inactive)
CCOc1ccc(-c2noc(CCC(=O)NC3CCCC3)n2)cc1OC,inhibition,[1],27.7% (inactive)
Cn1c(CCNS(=O)(=O)c2ccc(F)cc2)nnc1SCc1cccnc1,inhibition,[1],17% (inactive)
CN(CC(=O)Nc1ccc(F)cc1)C(=O)c1ccc(-c2ccc(Cl)cc2)o1,inhibition,[1],16.7% (inactive)
CCCn1cc(S(=O)(=O)c2ccc(C)cc2)c(=O)c2cc(OCC)ccc21,inhibition,[1],-25.6% (inactive)
Cc1ccc(NC(=O)C2CCCN2S(=O)(=O)c2cccc3cccnc23)c(C)c1 (stereo unspecified),inhibition,[1],-0.7% (inactive)
O=C(CCS(=O)(=O)c1ccc2c(c1)NC(=O)CS2)NCc1ccccc1Cl,inhibition,[1],25.2% (inactive)
CCn1c(=S)sc2c(=O)n(CC(=O)Nc3cccc(Br)c3)c(C)nc21,inhibition,[1],-3.6% (inactive)
O=S(=O)(c1ccc2c(c1)OCCO2)N1CCc2ccccc21,inhibition,[1],13.6% (inactive)
CCCCCn1c(=O)[nH]c2cc(C(=O)NCCCN3CCCCC3C)ccc2c1=O (stereo unspecified),inhibition,[1],22.4% (inactive)
O=S(=O)(NC1CCCCC1N1CCC(O)CC1)c1ccc(Cl)cc1 (stereo unspecified),inhibition,[1],17.2% (inactive)
Cn1c(CCc2ccccc2)nnc1SCC(N)=O,inhibition,[1],2.3% (inactive)
CC(C)CCNC(=O)C1CCCN(S(=O)(=O)c2ccc(F)cc2)C1 (stereo unspecified),inhibition,[1],53.4% (active)
CCc1ccc(OCC(=O)OC(C)C(=O)NC2CC2)cc1 (stereo unspecified),inhibition,[1],5% (inactive)
O=C(Nc1ccc(S(=O)(=O)Nc2ccccn2)cc1)c1ccccc1,inhibition,[1],5.4% (inactive)
O=C(Nc1cc(-c2nc3ncccc3o2)ccc1Cl)c1ccco1,inhibition,[1],24% (inactive)
CCOc1ccc(CCNC(=O)CCc2nnc3ccc(N4CCCC4)nn23)cc1OCC,inhibition,[1],21.2% (inactive)
Cc1cccc(C)c1NC(=O)C(Cl)C(=O)c1ccccc1 (stereo unspecified),inhibition,[1],0% (inactive)
Nc1nnnn1CC(=O)N/N=C/c1ccc(-c2cccc(Cl)c2)o1,inhibition,[1],5.3% (inactive)
Cc1[nH]c2ccccc2c1/C=N\NC(=O)Cn1nnc(-c2ccccc2)n1,inhibition,[1],-6.7% (inactive)
O=C(Cn1nnc(-c2ccccc2)n1)N/N=C/c1ccc(-c2ccc(Cl)cc2)o1,inhibition,[1],50.8% (active)
Cc1ccc(-c2nc(CS(=O)(=O)CC(=O)NCc3ccc4c(c3)OCO4)c(C)o2)cc1,inhibition,[1],9.7% (inactive)
CN1C2CCC1/C(=C\c1ccccc1Cl)C(=O)/C2=C\c1ccccc1Cl,inhibition,[1],-0.2% (inactive)
CCc1ccc(/C=C2\SC(N3CCOCC3)=NC2=O)cc1,inhibition,[1],19.9% (inactive)
Cc1ccsc1/C=C1\SC(N2CCOCC2)=NC1=O,inhibition,[1],51% (active)
Cc1ccc(N2CCN(C3=NC(=O)/C(=C\c4cccs4)S3)CC2)cc1,inhibition,[1],-10.9% (inactive)
O=[N+]([O-])c1cc(C(F)(F)F)ccc1NCCc1ccncc1,inhibition,[1],-7.6% (inactive)
Cc1cc(C)n2nc(CNS(=O)(=O)c3c(F)c(F)c(F)c(F)c3F)nc2n1,inhibition,[1],51.3% (active)
Cc1cc(C)n2nc(C(=O)NC(C)(C)C)nc2n1,inhibition,[1],38.4% (inactive)
Cc1cc(C)n2nc(SCC(N)=O)nc2n1,inhibition,[1],24.2% (inactive)
CCOC(=O)c1c(C)[nH]c(C2=NNC(=NC(C)COC)SC2)c1C (stereo unspecified),inhibition,[1],8.2% (inactive)
Cc1ccc2oc(C(=O)N3CCN(C)C[C@@H]3C(C)C)c(C)c2c1,inhibition,"recombinant VHR phosphatase, pNPP absorbance; at 13.3 µM; stronger effect = higher value",80.7% (inactive)
same,inhibition,"recombinant VHR phosphatase, pNPP absorbance; measured here: average of confirmation repeats; at 13.3 µM; stronger effect = higher value",-20.8%
Cc1ccccc1OCC(=O)NNC(=O)c1cc(S(=O)(=O)N(C)C)ccc1N1CCCC1,inhibition,[1],-23.3% (inactive)
COCCNC(=O)c1ccc2c(c1)ncn2-c1ccc(C)c(Cl)c1,inhibition,[1],5.8% (inactive)
COCCNC(=O)c1snc2ccc(Cl)cc12,inhibition,[1],50% (active)
COCCNC(=O)c1ccc(S(=O)(=O)c2ccc(Cl)cc2)c(NC(C)=O)c1,inhibition,[1],13.8% (inactive)
Cc1ccc(C(=O)O/N=C(\N)c2ccccn2)cc1Cl,inhibition,[1],11.4% (inactive)
CC1CCN(S(=O)(=O)c2ccc(S(=O)(=O)NCc3cccnc3)cc2)CC1,inhibition,[1],40% (inactive)
O=S(=O)(NCc1cccnc1)c1ccc(Cl)nc1,inhibition,[1],50.3% (active)
O=S(=O)(NCc1cccnc1)c1ccc(Br)s1,inhibition,[1],35.9% (inactive)
Cc1ccc(NC(=O)CN(C)C(=O)COC(=O)C(C)(C)Oc2ccc(Cl)cc2)cc1,inhibition,[1],-4.4% (inactive)
CC(=O)OCCN(CCCn1c(-c2ccncc2)nc2ccccc21)c1nc(-c2ccc(C)cc2)cs1,inhibition,[1],9.5% (inactive)
COc1ccc(C(CCN(Cc2ccc(OC)c(OC)c2)C(=O)CCl)c2ccccc2)cc1 (stereo unspecified),inhibition,[1],0.4% (inactive)
Cc1ccc2c(c1)C(c1ccccc1)N(C(=O)c1ccc(F)cc1)CC(=O)N2 (stereo unspecified),inhibition,[1],23.9% (inactive)
Cc1ccc(/C=N/NC(=O)CNC(=O)COc2ccccc2)o1,inhibition,[1],52.9% (active)
CCOc1ccccc1/C=N/NC(=O)CNC(=O)COc1ccccc1,inhibition,[1],26.2% (inactive)
Cc1ccc(/C=N/NC(=O)CSc2ccccn2)o1,inhibition,[1],-2.8% (inactive)
CCOc1ccc(C(C(=O)NCCOC)N(CCOC)C(=O)CCC(=O)Nc2ccccn2)cc1 (stereo unspecified),inhibition,[1],36.3% (inactive)
Cn1c(SCC(=O)NC2CCCCC2)nnc1-c1ccc(N)cc1,inhibition,[1],15.8% (inactive)
CCOC(=O)CC1COCCN1C(=O)c1cc(COc2ccc(F)c(F)c2)on1 (stereo unspecified),inhibition,[1],-31.1% (inactive)
CCOc1cc(/C=C2\C(=N)N3N=C(C)SC3=NC2=O)ccc1OCCOc1ccccc1,inhibition,[1],17.9% (inactive)
COc1ccc2oc(=O)cc(CN3CCOCC3)c2c1,inhibition,[1],-2.3% (inactive)
COCC1CCN(C(=O)C2CCC(=O)N(CC3CCCCC3)C2)CC1 (stereo unspecified),inhibition,[1],6.5% (inactive)
Cn1c(SCc2ccc(F)cc2)nnc1-c1ccncc1,inhibition,[1],53% (active)
COC1=C(N2CCOCC2)C(=O)c2ccccc2C1=O,inhibition,[1],57.3% (active)
Cc1ccc(CS(=O)(=O)CCC(=O)NCc2ccc(F)cc2)cc1,inhibition,[1],57.9% (active)
Cc1ccc(OCC(=O)OC(C)CN(C)Cc2ccccc2)cc1 (stereo unspecified),inhibition,[1],-3.9% (inactive)
Cc1ccc(CS(=O)(=O)CCC(=O)NC2CC2)cc1,inhibition,[1],9.9% (inactive)
COc1ccc([N+](=O)[O-])cc1N(CC(=O)Nc1ccccc1C(=O)N1CCOCC1)S(C)(=O)=O,inhibition,[1],29.6% (inactive)
O=C(C(NS(=O)(=O)c1cccc2nsnc12)c1ccccc1)N1CCN(c2ccccn2)CC1 (stereo unspecified),inhibition,[1],52.7% (active)
